# Data taken from ChEMBL document CHEMBL2218924, “A broad activity screen in support of a chemogenomic map for kinase signalling research and drug discovery” (Biochem J, 2013).
# Legend:
# [1] = biological target: T1, Casein kinase II (Homo sapiens) (UniProt P67870+P68400+P19784); conditions: at 1 µM
# [2] = biological target: T1, Casein kinase II (Homo sapiens); conditions: at 10 µM
# [3] = biological target: Casein kinase II subunit alpha' (Homo sapiens) (UniProt P19784); conditions: at 1 µM
# [4] = biological target: Casein kinase II subunit alpha' (Homo sapiens) (UniProt P19784); conditions: at 10 µM
# [5] = biological target: Dual specificity protein kinase CLK2 (Homo sapiens) (UniProt P49760); conditions: at 1 µM
# [6] = biological target: Dual specificity protein kinase CLK2 (Homo sapiens) (UniProt P49760); conditions: at 10 µM
# [7] = biological target: Dual specificity protein kinase CLK3 (Homo sapiens) (UniProt P49761); conditions: at 1 µM
# [8] = biological target: Dual specificity protein kinase CLK3 (Homo sapiens) (UniProt P49761); conditions: at 10 µM
# [9] = biological target: Tyrosine-protein kinase CSK (Homo sapiens) (UniProt P41240); conditions: at 10 µM
# [10] = biological target: Tyrosine-protein kinase CSK (Homo sapiens) (UniProt P41240); conditions: at 1 µM
# Chain of Tyrosine-protein kinase CSK (Homo sapiens) (P41240 2-450 limits assumed): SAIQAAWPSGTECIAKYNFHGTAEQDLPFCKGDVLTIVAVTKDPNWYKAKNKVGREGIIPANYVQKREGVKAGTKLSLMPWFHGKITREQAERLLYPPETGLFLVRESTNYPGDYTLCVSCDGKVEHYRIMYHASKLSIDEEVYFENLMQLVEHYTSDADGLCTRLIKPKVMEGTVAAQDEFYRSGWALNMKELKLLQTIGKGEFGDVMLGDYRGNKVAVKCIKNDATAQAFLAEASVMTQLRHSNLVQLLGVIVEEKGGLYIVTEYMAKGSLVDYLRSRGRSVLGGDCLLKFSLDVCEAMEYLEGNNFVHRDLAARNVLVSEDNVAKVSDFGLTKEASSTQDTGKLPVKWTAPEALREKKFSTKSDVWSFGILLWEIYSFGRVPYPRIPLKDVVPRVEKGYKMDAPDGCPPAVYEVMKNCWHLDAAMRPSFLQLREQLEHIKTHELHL
# Chain of Casein kinase II subunit alpha' (Homo sapiens) (P19784 whole entry, looked up): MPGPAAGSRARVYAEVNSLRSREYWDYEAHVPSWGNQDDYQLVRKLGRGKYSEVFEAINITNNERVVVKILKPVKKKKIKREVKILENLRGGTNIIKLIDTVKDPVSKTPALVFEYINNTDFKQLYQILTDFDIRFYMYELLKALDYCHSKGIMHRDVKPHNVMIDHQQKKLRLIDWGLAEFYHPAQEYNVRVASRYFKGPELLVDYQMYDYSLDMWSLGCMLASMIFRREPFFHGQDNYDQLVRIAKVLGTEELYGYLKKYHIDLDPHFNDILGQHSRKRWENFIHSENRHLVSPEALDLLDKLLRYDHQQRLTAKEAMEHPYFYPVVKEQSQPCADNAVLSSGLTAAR
# T1 sequence (P19784 whole entry, looked up): as above
# T1 sequence (P67870 whole entry, looked up): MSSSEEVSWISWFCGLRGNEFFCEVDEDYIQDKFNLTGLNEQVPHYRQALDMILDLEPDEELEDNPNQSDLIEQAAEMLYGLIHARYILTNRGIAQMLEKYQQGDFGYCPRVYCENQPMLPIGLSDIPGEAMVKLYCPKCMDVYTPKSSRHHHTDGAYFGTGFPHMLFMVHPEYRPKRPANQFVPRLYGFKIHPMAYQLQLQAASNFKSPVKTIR
# T1 sequence (P68400 whole entry, looked up): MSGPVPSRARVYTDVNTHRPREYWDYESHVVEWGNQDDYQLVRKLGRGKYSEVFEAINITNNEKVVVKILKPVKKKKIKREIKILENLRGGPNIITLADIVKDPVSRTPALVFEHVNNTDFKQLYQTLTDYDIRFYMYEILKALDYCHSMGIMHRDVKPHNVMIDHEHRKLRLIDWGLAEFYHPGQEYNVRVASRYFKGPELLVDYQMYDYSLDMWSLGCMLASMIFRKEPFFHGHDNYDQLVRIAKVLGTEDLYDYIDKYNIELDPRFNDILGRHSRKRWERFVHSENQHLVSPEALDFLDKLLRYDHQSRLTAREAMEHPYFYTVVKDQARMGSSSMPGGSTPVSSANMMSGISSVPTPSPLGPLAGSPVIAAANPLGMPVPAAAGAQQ
# Chain of Dual specificity protein kinase CLK2 (Homo sapiens) (P49760 whole entry, looked up): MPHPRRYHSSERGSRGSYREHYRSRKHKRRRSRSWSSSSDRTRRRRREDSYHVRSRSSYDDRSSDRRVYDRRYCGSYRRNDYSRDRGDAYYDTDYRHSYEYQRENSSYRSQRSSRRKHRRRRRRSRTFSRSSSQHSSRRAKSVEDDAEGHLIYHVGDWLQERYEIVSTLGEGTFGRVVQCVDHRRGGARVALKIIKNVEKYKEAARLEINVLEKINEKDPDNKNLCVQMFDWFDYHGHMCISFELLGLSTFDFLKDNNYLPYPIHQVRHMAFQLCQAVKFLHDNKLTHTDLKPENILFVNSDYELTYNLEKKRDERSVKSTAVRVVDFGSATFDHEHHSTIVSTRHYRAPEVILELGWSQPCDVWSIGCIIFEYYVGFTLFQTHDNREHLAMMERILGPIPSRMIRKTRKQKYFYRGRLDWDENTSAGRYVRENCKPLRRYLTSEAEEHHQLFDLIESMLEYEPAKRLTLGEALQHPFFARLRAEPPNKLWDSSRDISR
# Chain of Dual specificity protein kinase CLK3 (Homo sapiens) (P49761 whole entry, looked up): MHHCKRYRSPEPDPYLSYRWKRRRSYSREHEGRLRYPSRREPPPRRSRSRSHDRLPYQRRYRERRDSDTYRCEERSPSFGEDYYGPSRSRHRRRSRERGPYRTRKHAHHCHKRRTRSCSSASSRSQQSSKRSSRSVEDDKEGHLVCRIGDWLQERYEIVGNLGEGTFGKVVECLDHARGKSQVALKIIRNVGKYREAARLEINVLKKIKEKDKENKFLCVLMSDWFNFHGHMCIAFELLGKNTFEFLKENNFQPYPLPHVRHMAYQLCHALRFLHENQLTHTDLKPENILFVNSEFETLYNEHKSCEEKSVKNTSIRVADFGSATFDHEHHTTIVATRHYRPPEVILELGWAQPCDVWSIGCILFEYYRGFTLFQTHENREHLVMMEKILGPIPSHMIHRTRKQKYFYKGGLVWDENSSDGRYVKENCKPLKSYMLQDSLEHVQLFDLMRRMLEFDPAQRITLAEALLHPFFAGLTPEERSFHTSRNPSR
SMILES,residual activity [1] [%],residual activity [2] [%],residual activity [3] [%],residual activity [4] [%],residual activity [5] [%],residual activity [6] [%],residual activity [7] [%],residual activity [8] [%],residual activity [9] [%],residual activity [10] [%]
O=C1NC(=O)C(c2cn(CCCO)c3ncccc23)=C1c1cnccn1,76,66,57,52,52,36,74,78,97,
CSc1nc(-c2ccc(F)cc2)c(-c2ccnc(NC(C)c3ccccc3)c2)[nH]1 (stereo not given),99,99,,,,89,84,86,84,102
O=C1Cc2c([nH]c3ccc(Br)cc23)-c2ccccc2N1,79,55,,92,80,56,78,67,81,
Fc1ccc(-c2nc3n(c2-c2ccncc2)CCS3)cc1,99,98,,,,,97,86,,
CC(C)(C)c1nc2c3ccc(F)cc3c3c(=O)[nH]ccc3c2[nH]1,56,63,100,34,34,50,68,13,,
Nc1nc(Nc2ccc(S(N)(=O)=O)cc2)nn1C(=O)c1c(F)cccc1F,111,97,104,99,40,9,20,0,100,99
CCCCc1c(-c2ccc(O)cc2)[nH]c2nccnc12,99,92,,87,64,47,83,52,,
O=C1Nc2ccc(Cl)cc2/C1=C/c1cc(Cl)c(O)c(Cl)c1,41,4,92,32,84,45,70,29,,96
Nc1n[nH]c2nc3ccccc3nc12,85,62,,,84,52,88,71,,
O=C(O)/C=C/c1cc(Br)c(Br)c(Br)c1Br,12,-8,33,5,102,49,79,52,,
COc1cc2nccc(Oc3ccc(NC(=S)NC(=O)c4ccccc4C)cc3)c2cc1OC,83,100,,91,,,66,46,69,96
COc1cc2c(cc1OC)-c1n[nH]c(Nc3cccc(F)c3)c1C2,82,106,,,108,68,59,48,29,80
Nc1ncnc2c1cnn2-c1ccccc1,87,36,,58,,,87,99,,
O=C1C(Cl)=C(N2C(=O)CCC2=O)C(=O)c2ccccc21,99,100,100,98,102,80,89,79,,
O=c1cc(N2CCNCC2)oc2c(-c3ccccc3)cccc12,79,52,,90,90,93,81,100,,
CN(C)S(=O)(=O)c1ccc2c(c1)/C(=C/c1cc3c([nH]1)CCCC3)C(=O)N2,95,100,,94,69,71,39,28,,
NC(=O)c1cccc(-c2cc(Nc3ccc(OC(F)(F)F)cc3)ncn2)c1,99,97,,,,,97,,,
O=C1NC(=O)c2c1c1c3ccccc3[nH]c1n1cncc21,60,21,81,21,51,46,70,53,58,97
O=c1cc(N2CCOCC2)oc2c1ccc1ccccc12,18,-1,56,5,98,45,91,,,103
N#Cc1c(NC(=O)c2cccc3ccccc23)sc2c1CCCC2,97,99,,,,99,77,87,99,
NC(=O)Nc1sc(-c2ccc(F)cc2)cc1C(N)=O,68,34,78,18,105,46,,,56,92

SMILES,residual activity [1] [%],residual activity [2] [%],residual activity [3] [%],residual activity [4] [%],residual activity [5] [%],residual activity [6] [%],residual activity [7] [%],residual activity [8] [%],residual activity [9] [%],residual activity [10] [%]
O=c1cc(N2CCOCC2)oc2c(-c3ccccc3)cccc12,54,12,,42,,,,,,
Oc1cccc(-c2nc(N3CCOCC3)c3oc4ncccc4c3n2)c1,89,124,140,79,118,89,79,30,,
CCCC(=O)Oc1ccc2[nH]c(C(=O)c3cc4ccccc4[nH]3)cc2c1,86,106,132,98,122,101,81,,100,101
O=C(c1ccccc1)c1ccc(N2CCOCC2)cc1O,88,113,122,,,,89,,84,
CC(C)c1nn(-c2c(Cl)cccc2Cl)c2nc(Cc3ccc(OCCO)cc3)[nH]c(=O)c12,100,96,108,94,38,48,77,59,106,123
O=C(CCCc1ccc(-c2ccccc2F)cc1)Nc1ccc(O)cc1,92,97,106,102,,,92,89,107,104
COc1ccc(Cl)cc1NC(=O)Nc1cc(C)nc2ccccc12,94,,,,,,,,,
Nc1ncnc2c1c(-c1ccc(Oc3ccccc3)cc1)cn2C1CCCC1,79,105,118,86,112,88,82,6,-1,0
N#C/C(=C1/Nc2ccccc2S1)c1ccnc(NCCc2cccnc2)n1,58,15,41,15,29,13,39,6,,
CCOC(=O)c1c(C)[nH]c(/C=C2\C(=O)Nc3ccccc32)c1C,77,118,131,89,95,95,82,73,,
CCN1/C(=C/C(C)=O)Sc2ccc(OC)cc21,,,,,20,6,77,40,,
CC(C)(C)n1nc(Cc2cccc3ccccc23)c2c(N)ncnc21,,,118,72,94,42,95,32,20,82
O=C1Cc2c([nH]c3ccc([N+](=O)[O-])cc23)-c2ccccc2N1,,,,,,,,82,,
O=c1c(-c2ccc(F)cc2)c(-c2ccncc2)[nH]n1-c1ccc(Cl)cc1,,,,,122,101,,81,,
O=C1Nc2ccccc2/C1=C\c1c(Cl)[nH]c2ccccc12,,,,,,,,76,99,
COc1ccc(CNC(=O)Nc2ncc([N+](=O)[O-])s2)cc1,,,,,102,105,,,74,81
Nc1ncnc2[nH]nc(Nc3ccc(F)cc3)c12,104,,104,73,109,68,,,65,90
O=C(c1cc2cc(O)ccc2[nH]1)c1cc2cc(O)ccc2[nH]1,,,,72,32,5,69,4,,
O=C(Nc1ccc(Cl)cc1)c1ccccc1NCc1ccncc1,,,,,120,99,,,,
CC(C)[C@H](CO)Nc1nc(Nc2cc(N)cc(Cl)c2)c2ncn(C(C)C)c2n1,,93,120,96,,,,,73,
COc1ccc2c(c1)c(C1=C(c3c[nH]c4ccccc34)C(=O)NC1=O)cn2CCCN(C)C,,111,,,14,2,59,45,,

SMILES,residual activity [1] [%],residual activity [2] [%],residual activity [3] [%],residual activity [4] [%],residual activity [5] [%],residual activity [6] [%],residual activity [7] [%],residual activity [8] [%],residual activity [9] [%],residual activity [10] [%]
N#C/C(=C\c1ccc(O)c(O)c1)C(=O)NCc1ccccc1,,,129,100,,80,82,,,
NCCNc1ncc(C(N)=O)c(Nc2cccc(C(F)(F)F)c2)n1,,,,,,,82,63,,
CCN(CC)CCNC(=O)c1c(C)[nH]c(/C=C2\C(=O)Nc3ccc(Cl)cc32)c1C,,,,47,9,1,77,4,,
O=C(NC(NC(=S)Nc1ccc(F)c([N+](=O)[O-])c1)C(Cl)(Cl)Cl)C(c1ccccc1)c1ccccc1 (stereo not given),,85,,,,,94,84,101,95
CC(C)N(CCC(=O)c1ccc2ccccc2c1)Cc1ccccc1,,,,,,,74,,,
O=C(Nc1nc2ccccc2n1CCN1CCOCC1)c1cccc([N+](=O)[O-])c1,86,,,,26,24,55,56,105,103
c1ccc(-c2cnc(Nc3ccc(OCCN4CCCC4)cc3)s2)cc1,,,127,81,,30,,,,
O=C1NC(=O)C(c2cn(CCCn3ccnc3)c3ccccc23)=C1Nc1ccccc1,,,,,8,2,55,36,78,107
Cn1c2ccccc2c2c3c(c4c5ccccc5n(CCC#N)c4c21)CNC3=O,,103,129,96,,,,1,102,107
O=S(=O)(NCCNC/C=C/c1ccc(Br)cc1)c1cccc2cnccc12,,,,,,68,79,,,100
NC(=O)c1ccc(-c2nc(-c3ccc4c(c3)OCCO4)c(-c3ccccn3)[nH]2)cc1,95,97,,,,,81,76,91,119
COc1ccc(-c2cnc3c(-c4ccsc4)cnn3c2)cc1,,,,,,,80,61,98,
COc1cc2ncnc(Nc3cccc(Cl)c3)c2cc1OC,,,128,102,110,74,,84,80,111
Cn1sc(=O)n(Cc2ccccc2)c1=O,85,90,,,,,64,74,90,92
O=C1NC(=O)C(c2c[nH]c3ccccc23)=C1c1c[nH]c2ccccc12,,,118,,27,5,60,29,,
COc1ccc(COc2ccc(Cc3cnc(N)nc3N)cc2OC)cc1,,,110,74,108,100,,3,,
Cc1cc(C)c(/C=C2\C(=O)Nc3ccccc32)[nH]1,,,,,49,37,80,11,,
COc1cc2nccc(Oc3ccc(NC(=O)Nc4cc(C)on4)c(Cl)c3)c2cc1OC,,,,,,99,80,4,35,72
CCCCc1c(-c2ccc(OC)cc2)[nH]c2nccnc12,,,111,,78,,85,73,,
O=S(=O)(c1cccc2cnccc12)N1CCCNCC1,,,,,,,,81,,
Nc1nccc(-c2c(-c3ccc(F)cc3)ncn2C2CCNCC2)n1,,,,60,69,30,,68,,
